# Assay results published in PubChem BioAssay (Tox21).
# Values joined by “and” are separate entries in the source; they are usually repeats but may differ in a detail not shown here. Identical values can stand only once. Inconclusive results are not listed. A call without a number means that no potency is given here. Where a structure was tested more than once in an assay, its records may differ in their call. Active and inactive are the calls of the source. Unless noted, the call rests on the fitted dose curve; in most records, active means well fitted curve in the direction sought with a large enough effect in the repeat runs; inconclusive means weak or mixed curves; inactive means no such curve, though single readings can be large; an effect the other way counts as inactive or inconclusive.
# Legend:
# [1] = qHTS assay to identify small molecule that activate the aryl hydrocarbon receptor (AhR) signaling pathway - cell viability counter screen (AID 743086); further: nearly all actives have a fitted effect of over 45% in size; further: potency means the concentration at half of the fitted maximal effect
# How it was run: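 Cytotoxicity counter screen: CellTiter-Fluor signal (30 min, 37 C) in 4000 HepG2 cells/well carrying the DRE-luciferase reporter, following 24 h compound exposure at 37 C.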
# [2] = biological target: Peroxisome proliferator-activated receptor gamma (Homo sapiens) (UniProt P37231); test: qHTS assay to identify small molecule agonists of the peroxisome proliferator-activated receptor gamma (PPARg) signaling pathway (AID 743094; active means well fitted activation curve with a large enough effect in the signal ratio in the repeat runs, not every such curve was filed as active; the % refers to the signal ratio; further: potency means the concentration at half of the fitted maximal effect)
# How it was run: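 Following 5 h plating at 37C, PPARg-bla HEK293H cells receive compound or DMSO for 17 h; fluorescence intensity is recorded after LiveBLAzer B/G loading for 1 h at room temperature.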
# [3] = biological target: Peroxisome proliferator-activated receptor gamma (Homo sapiens) (UniProt P37231); test: qHTS assay to identify small molecule antagonists of the peroxisome proliferator-activated receptor gamma (PPARg) signaling pathway (AID 743191; calls by dose curve; further: nearly all actives have a fitted effect of over 30% in size; further: potency means the concentration at half of the fitted maximal effect)
# How it was run: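 Beta-lactamase reporter under UAS control in HEK293H PPARg-bla cells; compound treatment 17 h at 37C. Read-out: fluorescence intensity after 1 h room-temperature incubation with LiveBLAzer B/G FRET substrate.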
# [4] = qHTS assay to identify small molecule antagonists of the peroxisome proliferator-activated receptor gamma (PPARg) signaling pathway - cell viability counter screen (AID 743194); further: nearly all actives have a fitted effect of over 55% in size
# How it was run: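 Viability was measured as CellTiter-Glo luminescence in GeneBLAzer PPARg UAS-bla HEK293H cells. These cells had been exposed 17 h at 37 C to compounds together with rosiglitazone at 50 nM final, with the beta-lactamase readout taken in the same wells.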
# [5] = qHTS assay for small molecule agonists of the antioxidant response element (ARE) signaling pathway (AID 743202; active means well fitted activation curve with a large enough effect in the signal ratio in the repeat runs, not every such curve was filed as active; the % refers to the signal ratio; further: potency means the concentration at half of the fitted maximal effect)
# How it was run: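 Quantitative high-throughput format in HepG2 cells bearing an integrated ARE-beta-lactamase reporter. Compound exposure lasted 16 h at 37 C, and fluorescence was read 2 h after adding LiveBLAzer B/G substrate at room temperature.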
# [6] = qHTS assay for small molecule agonists of the antioxidant response element (ARE) signaling pathway - cell viability counter screen (AID 743203; calls by dose curve; further: nearly all actives have a fitted effect of over 55% in size; further: potency means the concentration at half of the fitted maximal effect)
# How it was run: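 Compounds in DMSO were pinned onto ARE-bla HepG2 cells plated 5 hrs earlier at 2,000 cells/well. Sixteen hours later at 37C/5% CO2, CellTiter-Glo was added and luminescence measured after 30 min at room temperature.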
# [7] = qHTS assay for small molecule activators of the heat shock response signaling pathway - cell viability counter screen (AID 743209); further: nearly all actives have a fitted effect of over 50% in size
# How it was run: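 Counter screen for cytotoxicity in HeLa HSE-bla reporter cells. Treatment was 5 h at 37 C; viability was detected by luminescent ATP assay (CellTiter-Glo) in the same wells as the beta-lactamase read.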
# [8] = qHTS assay for small molecule activators of the heat shock response signaling pathway (AID 743210; active means well fitted activation curve with a large enough effect in the signal ratio in the repeat runs, with a control signal flat, not every such curve was filed as active; the % refers to the signal ratio;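 further: HeLa cells with beta-lactamase reporter driven by heat shock elements; series mostly up to about 63 µM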)
# How it was run: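 HeLa HSE-bla cells, overnight plating; cpd in DMSO 5 h, 37 C; LiveBLAzer B/G FRET substrate 2.5 h RT; fluorescence intensity read.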
# [9] = biological target: Peroxisome proliferator-activated receptor delta (Homo sapiens) (UniProt Q03181); test: qHTS assay to identify small molecule agonists of the peroxisome proliferator-activated receptor delta (PPARd) signaling pathway (AID 743212; calls by dose curve;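 further: HEK293H cells with PPARd UAS beta-lactamase reporter GeneBLAzer system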)
# How it was run: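 HEK293H PPARd-bla cells; 5 h preincubation 37 C/5% CO2; compound (DMSO) 37 C; LiveBLAzer B/G FRET substrate 2 h RT; fluorescence intensity.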
# [10] = qHTS assay to identify small molecule agonists of the peroxisome proliferator-activated receptor delta (PPARd) signaling pathway - cell viability counter screen (AID 743211); further: nearly all actives have a fitted effect of over 55% in size; further: potency means the concentration at half of the fitted maximal effect
# How it was run: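 Viability of GeneBLAzer PPARd UAS-bla HEK293H cells was assessed after 17 h compound incubation at 37C, using CellTiter-Glo reagent added after the reporter read and luminescence recorded 30 min later.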
# Peroxisome proliferator-activated receptor gamma (Homo sapiens), sequence (P37231 whole entry, looked up): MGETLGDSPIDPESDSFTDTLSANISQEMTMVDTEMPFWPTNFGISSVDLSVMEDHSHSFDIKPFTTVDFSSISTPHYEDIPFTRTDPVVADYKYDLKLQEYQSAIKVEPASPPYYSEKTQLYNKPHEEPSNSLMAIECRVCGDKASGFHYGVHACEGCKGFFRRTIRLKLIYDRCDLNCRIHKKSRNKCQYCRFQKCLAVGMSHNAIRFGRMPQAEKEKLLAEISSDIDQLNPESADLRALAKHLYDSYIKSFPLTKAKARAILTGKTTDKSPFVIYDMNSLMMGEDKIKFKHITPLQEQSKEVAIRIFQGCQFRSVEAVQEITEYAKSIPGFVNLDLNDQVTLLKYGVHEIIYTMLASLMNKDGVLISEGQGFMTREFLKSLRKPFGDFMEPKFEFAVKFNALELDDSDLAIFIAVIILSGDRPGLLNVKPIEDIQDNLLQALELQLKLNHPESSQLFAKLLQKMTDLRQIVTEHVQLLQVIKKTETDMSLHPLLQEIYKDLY
# Peroxisome proliferator-activated receptor delta (Homo sapiens), sequence (Q03181 whole entry, looked up): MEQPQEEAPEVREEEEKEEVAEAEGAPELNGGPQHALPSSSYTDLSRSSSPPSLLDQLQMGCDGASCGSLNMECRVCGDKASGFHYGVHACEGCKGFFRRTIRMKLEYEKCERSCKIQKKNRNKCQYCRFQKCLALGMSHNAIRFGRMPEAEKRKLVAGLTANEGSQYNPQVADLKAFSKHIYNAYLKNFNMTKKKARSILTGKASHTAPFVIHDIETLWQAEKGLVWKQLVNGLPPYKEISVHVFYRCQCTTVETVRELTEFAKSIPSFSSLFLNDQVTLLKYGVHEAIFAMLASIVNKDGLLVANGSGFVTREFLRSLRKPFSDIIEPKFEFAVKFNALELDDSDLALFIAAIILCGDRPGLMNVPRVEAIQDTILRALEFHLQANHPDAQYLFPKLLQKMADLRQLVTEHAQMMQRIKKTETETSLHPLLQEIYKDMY
Compound,Potency [1],Potency [2],Potency [3],Potency [4],Potency [5],Potency [6],outcome [7],outcome [8],outcome [9],Potency [10]
CC(=O)CCC(C)C,inactive,inactive,inactive,inactive,61.1 µM (active),inactive,inactive,inactive,inactive,
COc1cc(O)c(C(=O)c2ccccc2)cc1S(=O)(=O)O,inactive,inactive,inactive,inactive,inactive,inactive,inactive,inactive,inactive,
COC(=O)c1ccc(O)cc1,inactive,inactive,inactive,inactive,inactive,inactive,inactive,inactive,inactive,
C#C[C@]1(O)CC[C@H]2[C@@H]3CCC4=CC(=O)CC[C@@H]4[C@H]3CC[C@@]21CC,inactive,inactive,inactive,inactive,48.6 µM (active),inactive,inactive,,inactive,inactive
CCOC(=O)C(C)(C)Oc1ccc(Cl)cc1,inactive,inactive,inactive,inactive,inactive,inactive,inactive,inactive,inactive,
OCCCc1ccccc1,inactive,inactive,inactive,inactive,inactive,inactive,inactive,inactive,inactive,inactive
CC(=O)Oc1ccccc1C(=O)O,inactive,inactive,inactive,inactive,inactive,inactive,inactive,,,inactive
CCn1cc(C(=O)O)c(=O)c2ccc(C)nc21,inactive,inactive,inactive,inactive,inactive,inactive,inactive,inactive,inactive,
CCCCCCCC(=O)OCC(O)CO (stereo not drawn),inactive,inactive,inactive,inactive,inactive,inactive,inactive,inactive,inactive,
CCCCCCCCOc1ccc(C(=O)c2ccccc2)c(O)c1,inactive,inactive,inactive,inactive,inactive and 48.6 µM (active),inactive,inactive,inactive,inactive,inactive
COc1cc(C=O)ccc1O,inactive,inactive,inactive,inactive,inactive,inactive,inactive,,inactive,
CCCCOCCOCCSC#N,inactive,inactive,,inactive,inactive,inactive,inactive,,inactive,inactive
C[C@]12CC[C@@H]3c4ccc(O)cc4C[C@@H](CCCCCCCCCS(=O)CCCC(F)(F)C(F)(F)F)[C@H]3[C@@H]1CC[C@@H]2O (stereo partly drawn),inactive,inactive,inactive,inactive,,inactive,inactive,inactive,inactive,
Cc1cccc(Nc2cc(Cl)nc(SCC(=O)O)n2)c1C,inactive,,inactive,inactive,,inactive,inactive,inactive,,inactive
COC(=O)C1CCC(C(=O)OC)CC1 (stereo not drawn),inactive,inactive,inactive,inactive,,inactive,inactive,inactive,inactive,inactive
CO[C@H]1C=CO[C@@]2(C)Oc3c(C)c(O)c4c(O)c(c(/C=N/N5CCN(C)CC5)c(O)c4c3C2=O)NC(=O)/C(C)=C\C=C[C@H](C)[C@H](O)[C@@H](C)[C@@H](O)[C@@H](C)[C@H](OC(C)=O)[C@@H]1C,29.8 µM (active) and 27.4 µM (active) and 15.5 µM (active),inactive,,inactive,,inactive,inactive,inactive,inactive,
NC(=O)N/N=C/c1ccc([N+](=O)[O-])o1,inactive and 62.9 µM [cytotoxic] (active),inactive,,inactive,inactive and 11.9 µM (active),inactive and 54.5 µM (active),inactive,inactive,inactive,
C/C=C/c1ccc(O)c(OC)c1,inactive,inactive,,inactive,,inactive,inactive,inactive,inactive,inactive
C#C[C@]1(O)CC[C@H]2[C@@H]3CCc4cc(O)ccc4[C@H]3CC[C@@]21C,inactive,inactive,,inactive,inactive,inactive,inactive,inactive,inactive,
COc1ccc(O)cc1,inactive,,,inactive,,inactive,inactive,inactive,inactive,inactive
CCc1cc(C(N)=S)ccn1,inactive,,,inactive,,inactive,inactive,inactive,,inactive

Compound,Potency [1],Potency [2],Potency [3],Potency [4],Potency [5],Potency [6],outcome [7],outcome [8],outcome [9],Potency [10]
O=c1cc[nH]c(=O)[nH]1,inactive,,,inactive,inactive,inactive,inactive,inactive,inactive,inactive
NC(=O)OCC(COC(N)=O)c1ccccc1,inactive,,,inactive,,inactive,inactive,inactive,inactive,
O=C1OC(c2ccc(O)cc2)(c2ccc(O)cc2)c2ccccc21,inactive,inactive,,inactive,,inactive,inactive,inactive,,
CC(=O)/C=C/C1=C(C)CCCC1(C)C,inactive,inactive,,inactive,inactive,inactive,inactive,inactive,,
Cc1c(N(C)C)c(=O)n(-c2ccccc2)n1C,inactive,,,inactive,inactive,inactive,inactive,inactive,inactive,inactive
COC1=CC(=O)C[C@@H](C)[C@]12Oc1c(Cl)c(OC)cc(OC)c1C2=O,inactive,inactive and 48.5 µM (active),19.5 µM (active),inactive,,inactive,inactive,inactive,inactive,inactive
CC1=NN(c2ccccc2)C(=O)C1,inactive,inactive,,inactive,inactive,inactive,inactive,inactive,inactive,inactive
COc1cc2c(c(OC)c1OC)-c1ccc(OC)c(=O)cc1[C@@H](NC(C)=O)CC2,inactive,inactive,inactive,inactive,,inactive,inactive,inactive,,
CC(C)=CCC/C(C)=C/CO,inactive,inactive,,inactive,inactive,inactive,inactive,,,inactive
CC(=O)OC/C=C(C)/C=C/C=C(C)/C=C/C1=C(C)CCCC1(C)C,inactive,inactive,inactive,inactive,59.6 µM (active),inactive,inactive,,inactive,
CC1=C(/C=C/C(C)=C/C=C/C(C)=C/C(=O)O)C(C)(C)CCC1,inactive,0.535 µM (active),,inactive,,inactive,,,,
NCCNc1cccc2ccccc12,,inactive,,,,inactive,inactive,inactive,inactive,
C[C@]12CC[C@@H]3c4ccc(O)cc4CC[C@H]3[C@@H]1CCC2=O,inactive,,,inactive,,inactive,inactive,inactive,,
COc1ccccc1NC(=O)CC(C)=O,inactive,inactive,,inactive,inactive,inactive,inactive,inactive,inactive,
O=C(O)CCCCC1CCSS1 (stereo not drawn),inactive,inactive,inactive,inactive,,inactive,inactive,inactive,inactive,inactive
CN/C(=C\[N+](=O)[O-])NCCSCc1ccc(CN(C)C)o1,inactive,inactive,inactive,inactive,inactive,inactive,inactive,,inactive,
C[C@]12C[C@H](O)[C@H]3[C@@H](CCC4=CC(=O)CC[C@@]43C)[C@@H]1CC[C@@H]2C(=O)CO,inactive,inactive,,inactive,inactive,inactive,inactive,inactive,inactive,
Cc1cnc(NC(=O)C2=C(O)c3ccccc3S(=O)(=O)N2C)s1,inactive,inactive,inactive,inactive,,inactive,inactive,inactive,inactive,inactive
CC(C)(C)CC(C)(C)c1ccc(O)c(-n2nc3ccccc3n2)c1,inactive,inactive,inactive,,inactive,inactive,inactive,inactive,inactive,49.7 µM (active) and 49 µM (active)
NC(=O)NO,inactive,,,inactive,inactive,inactive,inactive,inactive,inactive,inactive
